For eight compounds, Percent Effect results are on record in ChEMBL document CHEMBL3988442, “University of Dundee, Small-Polar-MMV Screening Library” (2021).

SMILES strings stand for the structures. For some of these results: Results with a measured potency or affinity are listed apart.

Common to all, as to parameters: scale not given: direction of the effect not stated beside the values
Assay [1] addresses Protein translocase subunit SecA (Escherichia coli (strain K12)) (UniProt P10408). The assay is described as follows: Assay to Identify E. coli SecA ATPase Inhibitors. It counts as functional. The following applies: 30 µM.
Assay [2] has as its target T1, Ubiquitin-activating enzyme e1, putative (Leishmania donovani (strain BPK282A1)) (UniProt E9BSI1).
T1 sequence (whole entry): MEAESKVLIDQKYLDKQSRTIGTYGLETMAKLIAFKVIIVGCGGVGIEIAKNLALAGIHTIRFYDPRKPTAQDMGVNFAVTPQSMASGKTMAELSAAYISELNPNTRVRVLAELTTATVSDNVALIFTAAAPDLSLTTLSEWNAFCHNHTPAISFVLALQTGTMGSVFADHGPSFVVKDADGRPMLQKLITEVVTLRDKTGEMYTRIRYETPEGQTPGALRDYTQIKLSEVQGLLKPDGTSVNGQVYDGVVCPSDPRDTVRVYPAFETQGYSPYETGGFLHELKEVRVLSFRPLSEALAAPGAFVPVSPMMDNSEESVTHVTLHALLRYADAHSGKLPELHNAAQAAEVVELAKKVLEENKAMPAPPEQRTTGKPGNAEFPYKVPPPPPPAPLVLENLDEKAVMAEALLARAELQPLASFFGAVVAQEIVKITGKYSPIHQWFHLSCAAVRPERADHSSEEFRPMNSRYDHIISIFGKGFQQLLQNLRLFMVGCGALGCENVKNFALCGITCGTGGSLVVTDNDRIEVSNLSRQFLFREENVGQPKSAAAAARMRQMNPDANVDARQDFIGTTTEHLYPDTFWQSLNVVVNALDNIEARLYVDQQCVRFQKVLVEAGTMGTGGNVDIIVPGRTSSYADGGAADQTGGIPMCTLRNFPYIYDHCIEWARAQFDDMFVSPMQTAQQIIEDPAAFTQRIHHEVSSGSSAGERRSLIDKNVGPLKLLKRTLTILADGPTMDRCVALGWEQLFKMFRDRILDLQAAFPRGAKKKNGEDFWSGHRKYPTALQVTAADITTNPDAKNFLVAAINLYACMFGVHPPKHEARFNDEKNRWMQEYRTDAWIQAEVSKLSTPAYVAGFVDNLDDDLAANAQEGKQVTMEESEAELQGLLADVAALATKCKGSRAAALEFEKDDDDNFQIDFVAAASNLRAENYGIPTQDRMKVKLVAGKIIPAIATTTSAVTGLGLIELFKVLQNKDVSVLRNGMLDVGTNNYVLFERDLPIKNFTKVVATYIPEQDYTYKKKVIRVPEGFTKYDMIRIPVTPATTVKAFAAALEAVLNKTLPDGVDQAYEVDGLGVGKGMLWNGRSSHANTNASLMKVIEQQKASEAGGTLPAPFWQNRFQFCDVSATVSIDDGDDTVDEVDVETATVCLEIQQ
As to the kind of experiment: Leishmania donovani Ubiquitin Activating Enzyme (LdE1). It counts as functional. Conditions: 30 µM.

The target in assay [3] is AMP-activated protein kinase, AMPK (Homo sapiens) (UniProt P54646+O43741+P54619+Q9UGJ0+Q9Y478+Q13131+Q9UGI9). The assay is described as follows: AMP-dependent Kinase enzyme assay. An in vitro enzyme assay that detects ADP turnover that is directly proportional to AMPK activity. This uses naive AMPK that is activated during the assay with MK-8722. The assay is classed as functional. Conditions: 30 µM.

Assay [4] concerns the target Sialic acid-binding Ig-like lectin 9 (Homo sapiens) (UniProt Q9Y336). The assay is described as follows: Hs-Siglec9 ALPHAscreen SOP 20170721. The following applies: 10 µM.
The test system of the next assay is Trypanosoma cruzi. The assay is described as follows: Trypanosoma cruzi phosphomannomutase and mannose-1-phosphate guanylyltransferase assay. The assay is classed as functional. The following applies: 10 µM.
The target of assay [5] is T2, Arginase-2, mitochondrial (Homo sapiens) (UniProt P78540).
T2 sequence (whole entry): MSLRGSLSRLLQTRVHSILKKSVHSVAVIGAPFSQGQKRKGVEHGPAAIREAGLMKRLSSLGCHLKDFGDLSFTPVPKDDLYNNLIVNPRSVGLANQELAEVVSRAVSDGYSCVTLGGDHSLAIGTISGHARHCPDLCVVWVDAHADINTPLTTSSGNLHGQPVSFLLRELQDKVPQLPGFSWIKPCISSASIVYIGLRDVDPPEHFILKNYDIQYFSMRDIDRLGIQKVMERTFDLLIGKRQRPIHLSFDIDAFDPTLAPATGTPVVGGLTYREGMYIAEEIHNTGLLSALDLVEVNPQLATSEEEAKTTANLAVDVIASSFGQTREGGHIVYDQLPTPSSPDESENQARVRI
The assay is described as follows: in vitro enzyme assay to detect the production of urea directly proportional to the activity of Arginase II. Further: in the data most compounds retested in dose-response had high values. The assay is classed as functional. Conditions: 33.3 µM.

For assay [6], the target named is T3, Proteasome subunit beta (Trypanosoma cruzi) (UniProt O96673).
T3 sequence (whole entry): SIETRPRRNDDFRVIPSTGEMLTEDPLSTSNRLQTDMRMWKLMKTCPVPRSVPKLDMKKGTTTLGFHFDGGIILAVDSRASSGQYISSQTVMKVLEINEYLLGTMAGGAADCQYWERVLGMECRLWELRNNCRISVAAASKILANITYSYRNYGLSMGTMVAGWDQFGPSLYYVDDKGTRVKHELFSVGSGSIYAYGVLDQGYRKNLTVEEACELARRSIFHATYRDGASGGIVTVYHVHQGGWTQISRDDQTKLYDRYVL
As to the kind of experiment: Trypanosoma cruzi proteasome chymotrypsin-like activity (TcProtChymo) assay. Further: in the data most compounds retested in dose-response had high values. It counts as functional. Conditions: 9.37 µM.

The species named for another assay is Homo sapiens. The assay is described as follows: To identify inhibition of the IFN signalling (Jak-Stat) pathway via expression of an eGFP reporter gene under the control of an IFN-stimulated response element (ISRE) containing MxA promoter. The assay is classed as functional. Conditions: 30 µM.
For assay [7], the target named is T4, Tyrosyl-tRNA synthetase, putative (Trypanosoma cruzi (strain CL Brener)) (UniProt Q4DSP6).
T4 sequence (whole entry): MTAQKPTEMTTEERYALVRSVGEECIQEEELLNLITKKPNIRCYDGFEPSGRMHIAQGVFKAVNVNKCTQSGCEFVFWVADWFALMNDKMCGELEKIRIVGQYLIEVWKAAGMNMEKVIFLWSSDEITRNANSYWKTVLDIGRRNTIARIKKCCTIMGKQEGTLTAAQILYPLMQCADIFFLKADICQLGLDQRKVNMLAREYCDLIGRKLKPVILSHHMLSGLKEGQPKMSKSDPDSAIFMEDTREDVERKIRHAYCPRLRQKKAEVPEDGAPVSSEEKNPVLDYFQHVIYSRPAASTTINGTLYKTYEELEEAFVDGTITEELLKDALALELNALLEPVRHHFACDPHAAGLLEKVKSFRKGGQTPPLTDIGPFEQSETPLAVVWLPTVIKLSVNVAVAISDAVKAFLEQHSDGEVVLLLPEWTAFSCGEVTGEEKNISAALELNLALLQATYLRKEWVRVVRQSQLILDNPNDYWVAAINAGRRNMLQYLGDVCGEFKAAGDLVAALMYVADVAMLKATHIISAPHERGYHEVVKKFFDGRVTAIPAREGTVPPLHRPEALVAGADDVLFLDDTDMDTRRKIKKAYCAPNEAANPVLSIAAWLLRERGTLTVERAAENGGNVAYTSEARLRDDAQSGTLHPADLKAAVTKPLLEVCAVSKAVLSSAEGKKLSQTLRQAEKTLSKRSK
As to the kind of experiment: Trypanosoma cruzi tyrosyl tRNA synthetase (TcYRS) _High Tyrosine SOP. Further: in the data most compounds retested in dose-response had high values. It counts as functional. Conditions: 30 µM.

The target of assay [8] is T4, Tyrosyl-tRNA synthetase, putative (Trypanosoma cruzi (strain CL Brener)). The assay is described as follows: Trypanosoma cruzi tyrosyl tRNA synthetase (TcYRS) SOP. The assay is classed as functional. Conditions: 30 µM.
In assay [9] the target is Chromo domain-containing protein 1 (Saccharomyces cerevisiae (strain ATCC 204508 / S288c) (Baker's yeast)) (UniProt P32657). The assay is described as follows: ScCHD-1 Enzyme Inhibition Assay. Further: in the data most compounds retested in dose-response had high values. The following applies: 30 µM. It counts as functional.
Chain of Chromo domain-containing protein 1 (Saccharomyces cerevisiae (strain ATCC 204508 / S288c) (Baker's yeast)) (P32657 whole entry, the tested form may be a part): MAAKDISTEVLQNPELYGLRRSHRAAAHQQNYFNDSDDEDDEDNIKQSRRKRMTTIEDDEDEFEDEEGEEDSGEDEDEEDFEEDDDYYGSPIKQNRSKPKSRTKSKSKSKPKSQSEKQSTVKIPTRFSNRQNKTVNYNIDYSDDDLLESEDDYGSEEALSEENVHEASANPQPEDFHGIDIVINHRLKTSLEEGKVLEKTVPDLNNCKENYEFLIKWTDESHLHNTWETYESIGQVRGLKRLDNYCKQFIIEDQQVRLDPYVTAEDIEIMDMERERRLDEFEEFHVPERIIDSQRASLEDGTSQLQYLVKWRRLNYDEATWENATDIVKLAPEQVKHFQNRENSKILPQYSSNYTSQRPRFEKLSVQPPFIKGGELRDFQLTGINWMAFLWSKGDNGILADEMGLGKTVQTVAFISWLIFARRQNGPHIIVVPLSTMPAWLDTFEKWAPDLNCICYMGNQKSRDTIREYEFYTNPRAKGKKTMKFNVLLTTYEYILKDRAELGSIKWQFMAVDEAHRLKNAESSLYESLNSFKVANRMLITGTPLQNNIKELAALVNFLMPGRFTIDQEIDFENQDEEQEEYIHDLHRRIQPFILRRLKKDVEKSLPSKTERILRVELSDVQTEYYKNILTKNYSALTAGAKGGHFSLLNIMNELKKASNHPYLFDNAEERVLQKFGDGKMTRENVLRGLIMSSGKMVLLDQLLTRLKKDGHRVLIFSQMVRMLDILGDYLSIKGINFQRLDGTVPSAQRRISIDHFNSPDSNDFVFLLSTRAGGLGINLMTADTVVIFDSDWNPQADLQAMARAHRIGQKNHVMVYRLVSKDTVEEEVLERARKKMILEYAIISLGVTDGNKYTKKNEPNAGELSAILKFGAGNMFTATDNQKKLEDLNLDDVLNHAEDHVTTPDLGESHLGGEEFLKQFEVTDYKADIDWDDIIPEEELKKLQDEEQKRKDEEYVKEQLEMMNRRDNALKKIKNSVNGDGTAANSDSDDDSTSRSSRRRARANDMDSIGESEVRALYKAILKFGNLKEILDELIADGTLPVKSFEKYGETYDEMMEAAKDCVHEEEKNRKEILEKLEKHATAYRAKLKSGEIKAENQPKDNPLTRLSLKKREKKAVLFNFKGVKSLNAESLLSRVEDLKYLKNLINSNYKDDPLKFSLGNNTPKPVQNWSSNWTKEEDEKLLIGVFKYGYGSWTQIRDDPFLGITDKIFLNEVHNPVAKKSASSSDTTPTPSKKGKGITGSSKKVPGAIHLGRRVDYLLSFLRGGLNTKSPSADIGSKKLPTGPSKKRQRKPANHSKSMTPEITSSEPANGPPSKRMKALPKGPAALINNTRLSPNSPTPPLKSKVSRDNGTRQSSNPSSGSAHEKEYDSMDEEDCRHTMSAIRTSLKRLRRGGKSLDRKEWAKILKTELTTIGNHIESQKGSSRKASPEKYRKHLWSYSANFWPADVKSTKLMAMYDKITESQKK

Chain of Protein translocase subunit SecA (Escherichia coli (strain K12)) (P10408 whole entry): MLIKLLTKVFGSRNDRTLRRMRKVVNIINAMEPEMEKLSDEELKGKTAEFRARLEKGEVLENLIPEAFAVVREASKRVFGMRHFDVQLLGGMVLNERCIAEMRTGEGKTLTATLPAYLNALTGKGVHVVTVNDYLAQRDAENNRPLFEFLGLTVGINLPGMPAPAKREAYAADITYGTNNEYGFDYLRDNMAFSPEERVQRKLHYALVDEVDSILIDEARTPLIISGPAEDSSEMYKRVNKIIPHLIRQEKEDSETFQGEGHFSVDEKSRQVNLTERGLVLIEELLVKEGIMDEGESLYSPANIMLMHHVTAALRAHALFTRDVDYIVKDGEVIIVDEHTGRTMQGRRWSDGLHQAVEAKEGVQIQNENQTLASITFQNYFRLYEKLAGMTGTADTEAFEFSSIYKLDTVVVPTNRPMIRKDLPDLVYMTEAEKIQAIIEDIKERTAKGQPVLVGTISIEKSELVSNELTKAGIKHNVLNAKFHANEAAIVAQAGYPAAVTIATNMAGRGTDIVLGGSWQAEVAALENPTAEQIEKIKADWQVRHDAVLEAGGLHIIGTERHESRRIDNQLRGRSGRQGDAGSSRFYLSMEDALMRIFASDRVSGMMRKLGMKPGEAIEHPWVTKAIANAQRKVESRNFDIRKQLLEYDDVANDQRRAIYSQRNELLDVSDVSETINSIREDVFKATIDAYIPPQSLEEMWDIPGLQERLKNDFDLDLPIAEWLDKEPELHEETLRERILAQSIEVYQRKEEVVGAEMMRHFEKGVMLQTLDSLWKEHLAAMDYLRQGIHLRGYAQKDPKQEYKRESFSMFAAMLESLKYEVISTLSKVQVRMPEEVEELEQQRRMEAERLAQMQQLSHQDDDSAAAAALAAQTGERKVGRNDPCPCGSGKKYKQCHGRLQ
Chain of Sialic acid-binding Ig-like lectin 9 (Homo sapiens) (Q9Y336 whole entry): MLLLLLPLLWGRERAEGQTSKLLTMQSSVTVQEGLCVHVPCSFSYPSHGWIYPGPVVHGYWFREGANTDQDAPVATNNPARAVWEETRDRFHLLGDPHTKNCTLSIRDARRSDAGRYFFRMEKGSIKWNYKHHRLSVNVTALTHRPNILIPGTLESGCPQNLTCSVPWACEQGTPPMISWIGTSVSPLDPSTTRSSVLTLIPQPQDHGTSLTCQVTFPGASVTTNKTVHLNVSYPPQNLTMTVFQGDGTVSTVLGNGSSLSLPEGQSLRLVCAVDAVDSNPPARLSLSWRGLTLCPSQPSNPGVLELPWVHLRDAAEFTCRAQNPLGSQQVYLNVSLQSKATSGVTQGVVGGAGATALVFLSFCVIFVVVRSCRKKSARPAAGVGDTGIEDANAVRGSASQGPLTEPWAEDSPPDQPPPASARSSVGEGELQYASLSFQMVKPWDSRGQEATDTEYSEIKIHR

Take `O=C(c1ccc(Cl)o1)N1CCCN(Cc2cscn2)CC1`: the Percent Effect in assay [1] was -5.01%; in [2], 15.6%; in assay [3], -7.43%; in assay [4] it was -4.3%; with Trypanosoma cruzi, 4.02%; in assay [5], -2.74%. Besides, the Percent Effect was 16.1% in [6]; 0.576% in the assay filed under Homo sapiens; 6.67% in [7]; 14.1% in assay [8]; -17.3% in assay [9].
Turning to `CC(C)C1CN(C(=O)c2ccc(C(N)=O)cc2)CCS1` (stereo not drawn), the Percent Effect in assay [1] is -4.2%; in assay [2], 5.2%; in [3], 1.75%; in assay [4], 3.92%; in the assay with Trypanosoma cruzi, -6.2%; in [5] it was -4.14%. In addition, the Percent Effect in [6] worked out at 6.49%; in the assay listed under Homo sapiens, 6.03%; in assay [7] it was 2.15%; in [8] it was 6.17%; in assay [9] it was 0.585%.
Regarding `Cc1cc(N2CCCCCC2)n2nc(C)c(C)c2n1`, the Percent Effect in assay [1] is -1.9%; in assay [2], 4.17%; in assay [3], -3.08%; in [4] it was 0.107%; in the assay on Trypanosoma cruzi it was 12.2%; in assay [5], -0.883%. The Percent Effect is 23.3% in [6]; 3.63% in the assay listed under Homo sapiens; 0% in [7]; 12.8% in [8]; -7.26% in assay [9].
For `COc1cc(N2C[C@@H]3COC[C@]3(COc3ccc(C#N)cn3)C2)ncn1`, the Percent Effect was -3.38% in [1]; 13.5% in [2]; 2.34% in [3]; 2.33% in assay [4]; 4.01% in the assay with Trypanosoma cruzi; 9.24% in assay [5]. Moreover, the Percent Effect stood at 12.6% in assay [6]; 35.9% in the assay filed under Homo sapiens; 4.32% in [7]; 7.69% in assay [8]; 1.63% in [9].
`CN(C)C(=O)c1ccc2c(c1)N(C)C(CC(=O)NC(C)(C)CO)CO2` (stereo not drawn): the Percent Effect was -8.01% in assay [1]; -4.17% in assay [2]; -3.33% in assay [3]; 3.27% in assay [4]; -2.82% with Trypanosoma cruzi; -2.21% in assay [5]. For the same compound, the Percent Effect in [6] was 10.7%; in the assay listed under Homo sapiens it was -2.49%; in [7] it was -2.1%; in assay [8], -5.13%; in assay [9] it was 0.823%.
With `O=C(NCc1nnc2n1CCCCC2)N1CCc2sccc2C1`, the Percent Effect in assay [1] was 0.647%; in assay [2], 16.5%; in assay [3], -6.61%; in [4], 2.88%; with Trypanosoma cruzi, 1.95%; in assay [5] it was 2.8%. Also, the Percent Effect in [6] was 13%; in the assay filed under Homo sapiens it was 16.8%; in assay [7] it was 0%; in [8], 10.1%; in assay [9], -27%.
As to `Cc1noc(C(C)C)c1C(=O)NCc1cc(F)cc(F)c1`, the Percent Effect in assay [1] is -3.99%; in [2], 15.6%; in [3], 7.66%; in assay [4], -1.87%; with Trypanosoma cruzi it was -7.12%; in [5] it was 3.92%. For the same compound, the Percent Effect in assay [6] was 11.5%; in the assay filed under Homo sapiens it was 17.8%; in [7], 3.88%; in assay [8] it was 14.6%; in [9], -9.23%.
Regarding `CN(C)C(=O)N1C[C@@H]2CC[C@H](C1)N(Cc1ccc3nsnc3c1)C2`, the Percent Effect is -2.91% in [1]; -1.39% in assay [2]; -8.41% in assay [3]; -5.35% in assay [4]; -2.04% in the assay on Trypanosoma cruzi; 4.42% in assay [5]. Also, the Percent Effect in assay [6] was 13.2%; in the assay filed under Homo sapiens, -11.8%; in assay [7] it was 0%; in [8], 2.56%; in assay [9] it was -0.102%.
